40 compounds from PubChem BioAssay (NCATS) can be followed below.

Each structure is given as a SMILES string. Inconclusive results are not listed. Unmarked numbers belong to inactive results. Calls of active or inactive are those of the source. The call rests on the fitted dose curve; in most records, active means well fitted cell-killing curve with a large enough effect; inconclusive means small, poorly fitted or top-dose-only effect; inactive means flat fitted curve, though single readings scatter.
Potency means the concentration at half of the fitted maximal effect.

The test is described as follows: qHTS of pediatric cancer cell lines to identify multiple opportunities for drug repurposing: Primary screen for DAOY cells (AID 1347090). Further: nearly all actives have a fitted effect of over 55% in size. Conditions: DAOY medulloblastoma viability, CellTiter-Glo luminescence, 48 h; series mostly up to 46 µM; activity change, negative = cytotoxic: at the top concentration. The source says: Drug repurposing or repositioning has been offered as a strategy for drug development in oncology programs. This approach has special potential for childhood cancers and other rare or orphan diseases, where the expected return on new drug development has been a disincentive to pharmaceuticals.
In this project we exploit the poly-pharmacology of drugs to discover new indications via phenotypic screening of a panel of 19 well-characterized cell lines derived from solid tumors seen in children and adolescents. The goal is to identify approved drugs with previously unrecognized anticancer properties that has the potential to reveal new mechanisms and biological processes involved in carcinogenesis or drug resistance. We employed a titration-based paradigm (quantitative high-throughput screening or qHTS), where all compounds were tested at multiple concentrations for their effect on cell viability. Concentration-response curves (CRCs) were derived directly from the primary screen, and both potency and efficacy values were used to identify compounds with robust bioactivity profiles. We screened the NIH Chemical Genomics Center (NCGC) Pharmaceutical Collection (NPC) and Mechanism Interrogation Plate (MIPE) small molecule collections of approved and investigational compounds against these cell lines; and measured metabolically active cells after 48 hours of compound treatment as a proxy for cell viability.
Assay Submitter: Nathalia J. Martinez, National Center for Advancing Translational Sciences, National Institutes of Health, Rockville, MD, USA; email: natalia.martinez@nih.gov
[1] Shen, M et al. Quantitative high-throughput phenotypic screening of pediatric cancer cell lines identifies multiple opportunities for drug repurposing. Oncotarget 2017 Dec 19;9(4):4758-4772. PMID 29435139.
The cells were obtained from University of North Carolina (UNC), Pediatric Preclinical Testing Program (PPT), and Coriell Institute (CI).
qHTS cell viability assay:
Cells were assayed in growth media at a density of 500-1,000 cells/well. Five microliters of cells were dispensed into 1,536-well, white, solid-bottom, TC-treated plates (Greiner Bio One) using a multidrop dispenser and incubated at 37 degrees C, 5% CO2, under a humidified atmosphere for 5 hours. Twenty-three nanoliters of compounds and controls (neutral control DMSO or positive control bortezomib at final concentration of 2.3 µM) were subsequently transferred by Kalypsys pintool. For primary screens, the MIPE collection was tested at 11-point dilutions (final concentrations range from 0.78 nM to 46 µM) and the NPC collection at 8-point dilutions (final concentrations range from 0.59 nM to 46 µM). Compounds tested in follow-up screens were assayed at 11-point dilutions. Cells were incubated for 48 hours, followed by addition of 3 uL of CellTiter-Glo (Promega). After a 15 min incubation at room temperature, samples were analyzed for luminescence intensity using a ViewLux High-throughput CCD imager equipped with clear filters.
For the compound `Cc1c(-c2ccccc2)oc2c(C(=O)OCCN3CCCCC3)cccc2c1=O`, the “activity change, negative = cytotoxic” value was -13.2%.

As to `CCCCNC(=O)NS(=O)(=O)c1ccc(N)cc1`, the “activity change, negative = cytotoxic” value was 6.59%.

Regarding `CCCCCCCCOc1ccc(C(=O)c2ccccc2)c(O)c1`, the “activity change, negative = cytotoxic” value is 5.35%.

In the case of `CCc1cc(Cl)c(OC)c(C(=O)NC[C@@H]2CCCN2CC)c1O`, the “activity change, negative = cytotoxic” value is -2.42%.

Regarding `OC[C@H]1O[C@@H](Oc2ccc(O)cc2)[C@H](O)[C@@H](O)[C@@H]1O`, the “activity change, negative = cytotoxic” value is 2.67%.

In the case of `CC(C(=O)O)c1cccc(Oc2ccccc2)c1` (stereo not given), the “activity change, negative = cytotoxic” value was 6%.

Consider `NC(N)=NN=C(/C=C/c1ccc([N+](=O)[O-])o1)/C=C/c1ccc([N+](=O)[O-])o1`, for which the Potency is 10.6 µM (active).

Turning to `CN(C)C(=O)Nc1ccc(Cl)c(Cl)c1`, the “activity change, negative = cytotoxic” value was -1.98%.

Consider `CCCCC(CC)COC(=O)/C=C/c1ccc(OC)cc1` (stereo not given), for which the “activity change, negative = cytotoxic” value is 4.25%.

Regarding `CN(C)CCN1C(=O)c2ccccc2N(C)c2ccccc21`, the “activity change, negative = cytotoxic” value was -9.71%.

Take `Cc1c[nH]c2ccccc12`: the “activity change, negative = cytotoxic” value is 11%.

As to `O=C(Nc1cccc(C2=NCCN2)c1)Nc1cccc(C2=NCCN2)c1`, the “activity change, negative = cytotoxic” value is -13.3% [at 16.1 µM].

Turning to `O=C1C(=O)c2ccccc2C(O)=C1C1CCC(c2ccc(Cl)cc2)CC1` (stereo not given), the “activity change, negative = cytotoxic” value is 1.13%.

`CCOC(=O)c1ccc(N)cc1`: the “activity change, negative = cytotoxic” value is -10.1%.

Regarding `CCCCC(CC)COC(=O)c1ccc(N(C)C)cc1` (stereo not given), the “activity change, negative = cytotoxic” value is -8.99%.

For the compound `COc1ccc(-c2cc(C(F)F)nn2-c2ccc(S(N)(=O)=O)cc2)cc1F`, the “activity change, negative = cytotoxic” value was 0.742%.

As for `C/C=C/c1ccc(O)c(OC)c1`, the “activity change, negative = cytotoxic” value is -1.32%.

Consider `CCOC(=O)Nc1ccc2c(c1)N(C(=O)CCN1CCOCC1)c1ccccc1S2`, for which the “activity change, negative = cytotoxic” value was -20.2%.

`CC(C)(C)NCC(O)COc1cccc2c1C[C@H](O)[C@H](O)C2` (stereo not given in full): the “activity change, negative = cytotoxic” value is 6.93%.

Turning to `COC(=O)C(c1ccccc1Cl)N1CCc2sccc2C1` (stereo not given), the “activity change, negative = cytotoxic” value is 6.92%.

On to `Cc1cc2c(OCC(CNC(C)(C)C)OC(=O)c3ccccc3)cccc2[nH]1` (stereo not given), for which the “activity change, negative = cytotoxic” value is 4.74%.

On to `Cc1cc(CC(=O)O)c(C)n1-c1ccc(Cl)cc1`, for which the “activity change, negative = cytotoxic” value was -0.216%.

As to `COc1ccc2c(c1)c1c3n2CCN(C)C3=NCC1`, the “activity change, negative = cytotoxic” value was 3.35%.

Regarding `O=C(O)CCc1nc2ccccc2[nH]1`, the “activity change, negative = cytotoxic” value is -1.87%.

With `C#C[C@]1(O)CC[C@H]2[C@@H]3[C@H](C)CC4=C(CCC(=O)C4)[C@H]3CC[C@@]21C`, the “activity change, negative = cytotoxic” value was 1.56%.

With `Nc1ccc(S(=O)(=O)Nc2cnc3ccccc3n2)cc1`, the “activity change, negative = cytotoxic” value was 4.15%.

For the compound `CNCCc1ccccn1`, the “activity change, negative = cytotoxic” value was 9.21%.

Regarding `Cl/C(=C\n1cncn1)c1ccc(Cl)cc1Cl`, the “activity change, negative = cytotoxic” value was 7.63%.

With `CCCN(CCC)S(=O)(=O)c1ccc(C(=O)O)cc1`, the “activity change, negative = cytotoxic” value is -3.53%.

Take `CN(CCCN1c2ccccc2CCc2ccccc21)CC(=O)c1ccc(Cl)cc1`: the “activity change, negative = cytotoxic” value is 1.39%.

With `CC1(C)OC[C@@H]2O[C@@]3(C(=O)O)OC(C)(C)O[C@H]3[C@@H]2O1`, the “activity change, negative = cytotoxic” value was 5.22%.

Take `COc1ccc(S(=O)(=O)N2c3ccc(Cl)cc3[C@@](O)(c3ccccc3Cl)[C@H]2C(=O)N2CCC[C@@H]2C(N)=O)cc1OC`: the “activity change, negative = cytotoxic” value was -0.533%.

Regarding `OC1C(O)C(O)C(O)C(O)C1O` (stereo not given), the “activity change, negative = cytotoxic” value was -3.73%.

With `Cc1cccc(C)c1NC(=O)CN1CCCCCC1`, the “activity change, negative = cytotoxic” value is 7.57%.

Consider `CC(=O)Oc1ccc(C)cc1`, for which the “activity change, negative = cytotoxic” value is 12%.

Take `O=C(O)CCC(=O)Nc1ccc(S(=O)(=O)Nc2nccs2)cc1`: the “activity change, negative = cytotoxic” value is -0.149%.

As to `NC(=S)N/N=C/c1cccnc1`, the “activity change, negative = cytotoxic” value was 6.96%.

On to `CC(=O)O[C@]1(C(C)=O)CC[C@H]2[C@@H]3C=C(C)C4=CC(=O)CC[C@]4(C)[C@H]3CC[C@@]21C`, for which the “activity change, negative = cytotoxic” value was 6.6%.

Turning to `Cc1ccc(S(=O)(=O)NC(=O)NC2CCCC2)cc1`, the “activity change, negative = cytotoxic” value was 2.12%.

As for `COc1cc(O)c(C(=O)c2ccccc2)cc1S(=O)(=O)O`, the “activity change, negative = cytotoxic” value was 15.6%.
